According to the OligoGym collection:

The sequences below were run against NLRP9 (assay: pooled miR-30 sensor sort-seq; sequence = guide strand). Details: shRNA.
Also: reference of the scale not given here.

Sequence	sensor-assay potency score (higher = more potent)
TTCTGTGTCAGAAGTATCCGGA	0.451
TTGTATTCCTCGTCAATCCAAG	-0.958
TTTTTTTGCAACAAACTGCTCA	0.0842
TATTGCTAGAACACTTAGGGAG	0.102
TAAATGTTGACAATGCTTCAGG	0.0203
TCTATAGACACATTCTAGCATC	-0.783
TTGTTTAACGTACTTGTGCTTC	-0.694
TTGTTGGTAATGAACATTGAGC	-1.13
TTTACAAACAGGCTGAGCCAGC	-0.948
TTGACTTAAACTTTCAAGGCAT	0.797
TTGGTAATGAACATTGAGCAAA	-1.26
TTTCACACAAGTACAGACCAAC	-0.447

The sequences below were run against NMD3 in the same assay as above. Details: shRNA.

Sequence	sensor-assay potency score (higher = more potent)
TTAGCCATTATCTTCATGCTGG	0.243
TTAACAAGTCTGATCTTGCTTA	0.213
TACTTAACAAGTCTGATCTTGC	0.186
TTAACTTTAAGTCTCTTAGAAT	-1.22
TTGATTAATACCACATCTGGAA	-0.0213
TTGATATCATTCCAGCACCTGC	-1.29
TTTATATCTTGGACTATGCTGC	0.0732
TTTTTGAGCTTTTACATCCAGA	-0.415
TCGAATACACACACAAATCTGG	-0.268
TTGAAGGATAGCACCATTCATC	-0.92
TTCACTAAAATAATCAACGTAA	-0.261
TATCTTGAGAGATCAGTCTTTG	-0.699

Each sequence was assayed against NMNAT2 in the same assay as above. Details: shRNA.

Sequence	sensor-assay potency score (higher = more potent)
TTGGTGATGGGATTGAAGCTGC	-0.365
TAGAAATCTACTTCTATGGCAC	0.539
TTTATTTCTAAAGGAAACCTAA	-0.873
TAAAGAACATTGTCTTTGCTTT	-0.457
TAACAGACTTTCTGGATGCTGC	-0.475
TTTGCTTTCAGGTCCCACCTGG	0.293
TTCTGTTAAATCAAGTTCCTTT	0.0856
TAGTCAAACACTGATACCCCAA	-0.77
TAAAAGTATCCTAATACTCAGG	-0.84
TTTCCTTTGTTTCATTTCCTGG	-0.769
TTATATTAAATAGGAAACCTGT	-0.594
TCCAGCAATAGCATCATCCTGA	-0.521
